Percent Effect data for nine compounds are collected here from ChEMBL document CHEMBL3988442, “University of Dundee, Small-Polar-MMV Screening Library” (2021).

For part of these data: Potency and affinity values are given separately.

Common to all, as to parameters: scale not given: direction of the effect not stated beside the values
The target of experiment [1] is Protein translocase subunit SecA (Escherichia coli (strain K12)) (UniProt P10408). Description: Assay to Identify E. coli SecA ATPase Inhibitors. The format is functional. The following applies: 30 µM.
Sequence of Protein translocase subunit SecA (Escherichia coli (strain K12)) (P10408 whole entry): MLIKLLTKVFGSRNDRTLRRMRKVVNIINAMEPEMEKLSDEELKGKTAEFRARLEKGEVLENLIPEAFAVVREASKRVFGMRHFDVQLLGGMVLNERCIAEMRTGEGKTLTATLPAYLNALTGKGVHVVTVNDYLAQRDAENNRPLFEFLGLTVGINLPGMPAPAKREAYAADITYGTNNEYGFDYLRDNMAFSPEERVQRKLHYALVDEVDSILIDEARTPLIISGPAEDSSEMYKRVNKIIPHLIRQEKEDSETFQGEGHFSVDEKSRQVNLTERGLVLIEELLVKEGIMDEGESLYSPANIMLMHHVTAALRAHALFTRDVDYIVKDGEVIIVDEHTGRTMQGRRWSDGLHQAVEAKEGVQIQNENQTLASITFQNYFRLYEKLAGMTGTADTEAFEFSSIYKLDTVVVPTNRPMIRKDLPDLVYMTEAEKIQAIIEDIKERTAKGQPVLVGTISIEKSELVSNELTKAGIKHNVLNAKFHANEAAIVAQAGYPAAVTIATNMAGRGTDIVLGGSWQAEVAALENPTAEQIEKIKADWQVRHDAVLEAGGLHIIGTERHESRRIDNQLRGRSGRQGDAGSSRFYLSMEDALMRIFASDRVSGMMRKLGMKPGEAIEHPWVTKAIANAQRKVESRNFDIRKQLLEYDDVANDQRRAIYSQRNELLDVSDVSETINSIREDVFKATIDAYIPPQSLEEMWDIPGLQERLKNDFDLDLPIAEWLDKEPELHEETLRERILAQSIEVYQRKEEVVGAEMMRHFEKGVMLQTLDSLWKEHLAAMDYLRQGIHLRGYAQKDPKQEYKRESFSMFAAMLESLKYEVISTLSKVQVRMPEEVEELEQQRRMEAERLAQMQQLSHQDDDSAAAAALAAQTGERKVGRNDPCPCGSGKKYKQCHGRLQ
The target in experiment [2] is T1, Ubiquitin-activating enzyme e1, putative (Leishmania donovani (strain BPK282A1)) (UniProt E9BSI1).
T1 sequence (whole entry): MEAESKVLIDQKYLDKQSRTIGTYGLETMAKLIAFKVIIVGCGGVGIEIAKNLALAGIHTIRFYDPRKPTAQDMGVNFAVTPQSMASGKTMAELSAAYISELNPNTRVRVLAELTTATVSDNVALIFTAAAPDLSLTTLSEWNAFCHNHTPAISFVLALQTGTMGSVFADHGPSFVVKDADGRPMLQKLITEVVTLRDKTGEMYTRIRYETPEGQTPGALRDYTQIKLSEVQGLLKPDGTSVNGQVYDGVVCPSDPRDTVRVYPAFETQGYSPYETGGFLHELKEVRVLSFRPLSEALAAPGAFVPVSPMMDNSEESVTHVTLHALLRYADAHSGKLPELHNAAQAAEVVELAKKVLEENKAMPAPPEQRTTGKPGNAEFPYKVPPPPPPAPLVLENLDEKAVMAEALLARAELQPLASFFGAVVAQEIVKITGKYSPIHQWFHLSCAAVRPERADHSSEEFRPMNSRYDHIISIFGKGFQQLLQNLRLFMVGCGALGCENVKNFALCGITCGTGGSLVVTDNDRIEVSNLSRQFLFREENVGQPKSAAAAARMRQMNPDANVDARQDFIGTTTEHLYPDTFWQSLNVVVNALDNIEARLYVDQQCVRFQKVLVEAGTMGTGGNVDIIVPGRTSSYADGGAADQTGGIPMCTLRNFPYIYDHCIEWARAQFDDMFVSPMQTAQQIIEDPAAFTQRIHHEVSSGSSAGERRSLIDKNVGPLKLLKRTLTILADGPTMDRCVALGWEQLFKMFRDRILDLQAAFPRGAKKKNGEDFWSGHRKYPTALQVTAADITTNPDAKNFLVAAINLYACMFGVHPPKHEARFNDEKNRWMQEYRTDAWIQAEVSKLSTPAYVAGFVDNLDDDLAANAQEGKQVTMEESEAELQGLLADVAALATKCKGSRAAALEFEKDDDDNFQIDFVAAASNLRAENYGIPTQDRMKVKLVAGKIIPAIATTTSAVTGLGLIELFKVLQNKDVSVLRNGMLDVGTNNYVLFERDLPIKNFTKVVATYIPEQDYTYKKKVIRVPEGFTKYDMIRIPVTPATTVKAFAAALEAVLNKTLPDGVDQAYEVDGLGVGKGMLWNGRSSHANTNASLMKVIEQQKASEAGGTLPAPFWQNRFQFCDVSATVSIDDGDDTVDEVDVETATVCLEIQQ
Description: Leishmania donovani Ubiquitin Activating Enzyme (LdE1). It counts as functional. To be noted: 30 µM.

The target in experiment [3] is AMP-activated protein kinase, AMPK (Homo sapiens) (UniProt P54646+O43741+P54619+Q9UGJ0+Q9Y478+Q13131+Q9UGI9). Put plainly: AMP-dependent Kinase enzyme assay. An in vitro enzyme assay that detects ADP turnover that is directly proportional to AMPK activity. This uses naive AMPK that is activated during the assay with MK-8722. The format is functional. To be noted: 30 µM.

Experiment [4] deals with Sialic acid-binding Ig-like lectin 9 (Homo sapiens) (UniProt Q9Y336). Description: Hs-Siglec9 ALPHAscreen SOP 20170721. To be noted: 10 µM. (In general: In Alpha technology, singlet oxygen from a donor bead excites a nearby acceptor bead.)
Sequence of Sialic acid-binding Ig-like lectin 9 (Homo sapiens) (Q9Y336 whole entry): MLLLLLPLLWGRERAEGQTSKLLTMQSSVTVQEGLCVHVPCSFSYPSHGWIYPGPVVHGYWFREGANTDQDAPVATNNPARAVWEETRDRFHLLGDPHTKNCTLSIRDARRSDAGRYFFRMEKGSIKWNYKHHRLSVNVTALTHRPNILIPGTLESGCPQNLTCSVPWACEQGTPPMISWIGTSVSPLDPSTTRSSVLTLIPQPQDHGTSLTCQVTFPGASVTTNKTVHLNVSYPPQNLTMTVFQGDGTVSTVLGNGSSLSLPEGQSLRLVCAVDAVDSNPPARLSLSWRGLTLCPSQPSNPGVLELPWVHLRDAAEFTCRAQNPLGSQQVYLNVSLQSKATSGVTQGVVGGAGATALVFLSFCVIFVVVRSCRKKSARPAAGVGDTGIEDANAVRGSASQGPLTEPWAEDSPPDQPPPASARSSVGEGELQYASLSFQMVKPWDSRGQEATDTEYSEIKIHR
The test system of experiment [5] is Trypanosoma cruzi. Put plainly: Trypanosoma cruzi phosphomannomutase and mannose-1-phosphate guanylyltransferase assay. The format is functional. To be noted: 10 µM.
The target of experiment [6] is T2, Arginase-2, mitochondrial (Homo sapiens) (UniProt P78540).
T2 sequence (whole entry): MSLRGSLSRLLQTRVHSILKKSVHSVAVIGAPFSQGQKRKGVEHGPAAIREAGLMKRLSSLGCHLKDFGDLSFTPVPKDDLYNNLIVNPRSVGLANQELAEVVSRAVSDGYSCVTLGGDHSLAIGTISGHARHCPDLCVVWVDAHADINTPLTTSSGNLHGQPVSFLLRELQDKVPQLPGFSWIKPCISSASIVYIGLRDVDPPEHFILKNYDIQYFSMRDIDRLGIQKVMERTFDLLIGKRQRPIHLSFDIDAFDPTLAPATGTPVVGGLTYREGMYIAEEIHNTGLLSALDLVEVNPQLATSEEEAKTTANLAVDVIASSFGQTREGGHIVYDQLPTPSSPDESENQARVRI
Put plainly: in vitro enzyme assay to detect the production of urea directly proportional to the activity of Arginase II. Note: in the data most compounds retested in dose-response had high values. The format is functional. The following applies: 33.3 µM.

For experiment [7], the target named is T3, Proteasome subunit beta (Trypanosoma cruzi) (UniProt O96673).
T3 sequence (whole entry): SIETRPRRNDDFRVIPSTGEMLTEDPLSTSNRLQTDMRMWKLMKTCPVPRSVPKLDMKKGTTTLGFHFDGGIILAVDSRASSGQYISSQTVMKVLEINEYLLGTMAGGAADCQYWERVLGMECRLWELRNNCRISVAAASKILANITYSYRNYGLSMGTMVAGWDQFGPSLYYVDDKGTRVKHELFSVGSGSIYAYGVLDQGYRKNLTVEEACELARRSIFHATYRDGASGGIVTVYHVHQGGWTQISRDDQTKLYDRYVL
Put plainly: Trypanosoma cruzi proteasome chymotrypsin-like activity (TcProtChymo) assay. Note: in the data most compounds retested in dose-response had high values. To be noted: 9.37 µM. The format is functional.

The species named for experiment [8] is Homo sapiens. Description: To identify inhibition of the IFN signalling (Jak-Stat) pathway via expression of an eGFP reporter gene under the control of an IFN-stimulated response element (ISRE) containing MxA promoter. To be noted: 30 µM. It counts as functional. For orientation: Reporter assays use an easily measured gene product as a stand-in for the process of interest.

In experiment [9] the target is T4, Tyrosyl-tRNA synthetase, putative (Trypanosoma cruzi (strain CL Brener)) (UniProt Q4DSP6).
T4 sequence (whole entry): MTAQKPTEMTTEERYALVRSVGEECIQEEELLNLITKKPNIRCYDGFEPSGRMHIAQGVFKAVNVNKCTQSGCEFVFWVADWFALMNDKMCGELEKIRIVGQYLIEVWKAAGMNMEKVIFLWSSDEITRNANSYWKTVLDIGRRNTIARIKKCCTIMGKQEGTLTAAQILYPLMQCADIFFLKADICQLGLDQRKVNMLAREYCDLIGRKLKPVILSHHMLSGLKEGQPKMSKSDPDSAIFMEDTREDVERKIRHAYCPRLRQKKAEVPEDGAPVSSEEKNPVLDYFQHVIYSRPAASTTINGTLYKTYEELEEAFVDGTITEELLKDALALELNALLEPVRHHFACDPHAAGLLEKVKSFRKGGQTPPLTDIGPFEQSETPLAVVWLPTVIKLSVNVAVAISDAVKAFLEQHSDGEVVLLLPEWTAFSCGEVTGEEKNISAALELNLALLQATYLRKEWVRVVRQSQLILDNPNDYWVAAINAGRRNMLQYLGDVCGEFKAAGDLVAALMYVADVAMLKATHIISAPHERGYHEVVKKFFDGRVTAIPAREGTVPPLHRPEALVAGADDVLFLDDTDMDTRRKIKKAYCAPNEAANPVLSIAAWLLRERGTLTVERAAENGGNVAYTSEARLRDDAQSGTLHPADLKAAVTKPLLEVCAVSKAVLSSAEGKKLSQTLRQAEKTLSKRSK
Description: Trypanosoma cruzi tyrosyl tRNA synthetase (TcYRS) _High Tyrosine SOP. Note: in the data most compounds retested in dose-response had high values. The following applies: 30 µM. It counts as functional.

Experiment [10] has as its target T4, Tyrosyl-tRNA synthetase, putative (Trypanosoma cruzi (strain CL Brener)). Put plainly: Trypanosoma cruzi tyrosyl tRNA synthetase (TcYRS) SOP. It counts as functional. The following applies: 30 µM.
The target in experiment [11] is Chromo domain-containing protein 1 (Saccharomyces cerevisiae (strain ATCC 204508 / S288c) (Baker's yeast)) (UniProt P32657). Put plainly: ScCHD-1 Enzyme Inhibition Assay. Note: in the data most compounds retested in dose-response had high values. The format is functional. The following applies: 30 µM.
Sequence of Chromo domain-containing protein 1 (Saccharomyces cerevisiae (strain ATCC 204508 / S288c) (Baker's yeast)) (P32657 whole entry, the tested form may be a part): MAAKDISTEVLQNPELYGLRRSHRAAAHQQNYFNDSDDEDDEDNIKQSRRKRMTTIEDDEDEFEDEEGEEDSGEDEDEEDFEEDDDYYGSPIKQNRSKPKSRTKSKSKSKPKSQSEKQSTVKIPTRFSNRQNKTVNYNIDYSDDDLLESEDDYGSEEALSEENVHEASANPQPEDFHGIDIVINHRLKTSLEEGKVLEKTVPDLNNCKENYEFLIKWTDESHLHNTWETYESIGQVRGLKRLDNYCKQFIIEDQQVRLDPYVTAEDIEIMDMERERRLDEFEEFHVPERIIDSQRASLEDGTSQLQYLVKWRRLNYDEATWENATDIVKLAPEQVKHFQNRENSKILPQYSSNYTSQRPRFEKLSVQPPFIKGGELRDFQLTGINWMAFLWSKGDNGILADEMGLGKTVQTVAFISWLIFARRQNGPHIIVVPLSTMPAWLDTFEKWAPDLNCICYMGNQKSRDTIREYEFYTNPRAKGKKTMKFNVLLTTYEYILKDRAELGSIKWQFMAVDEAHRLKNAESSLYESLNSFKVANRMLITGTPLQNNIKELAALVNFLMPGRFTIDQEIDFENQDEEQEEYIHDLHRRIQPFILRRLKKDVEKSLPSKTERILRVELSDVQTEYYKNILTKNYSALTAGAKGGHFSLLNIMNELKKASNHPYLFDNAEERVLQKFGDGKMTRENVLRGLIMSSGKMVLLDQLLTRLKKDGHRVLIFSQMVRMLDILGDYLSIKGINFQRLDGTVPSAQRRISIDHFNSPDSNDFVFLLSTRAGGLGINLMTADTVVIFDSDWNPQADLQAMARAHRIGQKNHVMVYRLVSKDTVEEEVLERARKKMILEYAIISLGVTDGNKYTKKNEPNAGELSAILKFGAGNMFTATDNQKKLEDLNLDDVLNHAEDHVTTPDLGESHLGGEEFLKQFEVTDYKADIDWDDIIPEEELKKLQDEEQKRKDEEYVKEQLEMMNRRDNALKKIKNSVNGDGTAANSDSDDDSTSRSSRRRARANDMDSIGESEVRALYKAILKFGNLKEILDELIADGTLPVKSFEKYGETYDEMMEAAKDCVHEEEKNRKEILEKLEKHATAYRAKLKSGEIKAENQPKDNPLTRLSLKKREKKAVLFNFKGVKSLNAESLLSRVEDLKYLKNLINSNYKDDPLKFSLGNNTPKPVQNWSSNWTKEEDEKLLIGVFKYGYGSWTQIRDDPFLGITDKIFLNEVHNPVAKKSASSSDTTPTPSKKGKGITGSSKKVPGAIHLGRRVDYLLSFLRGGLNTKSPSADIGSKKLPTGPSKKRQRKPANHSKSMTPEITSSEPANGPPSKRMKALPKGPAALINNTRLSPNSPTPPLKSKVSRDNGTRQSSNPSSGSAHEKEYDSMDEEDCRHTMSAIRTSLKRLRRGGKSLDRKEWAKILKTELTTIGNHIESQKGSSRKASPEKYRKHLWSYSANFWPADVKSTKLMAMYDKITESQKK

As for `Cc1n[nH]cc1CNc1ccc2c(c1)N(C(=O)OC(C)(C)C)CCC2`, the Percent Effect is -6.86% in experiment [1]; 7.79% in experiment [2]; -1.81% in experiment [3]; 5.14% in experiment [4]; 1.08% in [5]; -8.28% in experiment [6]. Further, the Percent Effect in experiment [7] is 7.65%; in experiment [8], 4.68%; in experiment [9] it was 4.3%; in experiment [10], 8.64%; in experiment [11], 0.972%.
As for `CCOCCn1nc(C)cc1C(=O)N1CCN(C(C)C)C(CC)C1` (centres undefined), the Percent Effect is -4.36% in experiment [1]; 2.7% in experiment [2]; -2.68% in experiment [3]; 4.47% in experiment [4]; 6.56% in [5]; -1.43% in experiment [6]. In addition, the Percent Effect in experiment [7] was 10.9%; in experiment [8] it was 10.2%; in experiment [9], 3.7%; in experiment [10], 12.2%; in [11], -1.83%.
Regarding `COCCNC(=O)CCc1c(C)nn(-c2nc(C)c(C)c(=O)[nH]2)c1C`, the Percent Effect in experiment [1] was 0.376%; in experiment [2], 7.79%; in experiment [3], -3.21%; in experiment [4], -3.83%; in experiment [5], -7%; in [6], 23.9%. Besides, the Percent Effect is 8.01% in [7]; 4.73% in experiment [8]; 8.47% in [9]; 14.1% in experiment [10]; -7.76% in experiment [11].
For `O=C(C1CCC1)N1CCN(C(=O)c2cnccn2)[C@H]2CS(=O)(=O)C[C@H]21`, the Percent Effect in [1] is -0.271%; in experiment [2], 13.5%; in experiment [3], -3.89%; in experiment [4], 16.5%; in experiment [5], 7.34%; in [6], 0.476%. Besides, the Percent Effect in experiment [7] was 9.65%; in experiment [8] it was 3.49%; in experiment [9], 4.76%; in [10], 17.1%; in experiment [11], -3.81%.
Regarding `CCn1cc(NC(=O)C2CCN(Cc3ccccc3C#N)CC2)cn1`, the Percent Effect in experiment [1] was -3.86%; in experiment [2] it was 8.86%; in experiment [3], 6.54%; in [4] it was 0.163%; in [5], -3.79%; in experiment [6], 1.5%. Also, the Percent Effect in experiment [7] is 7.03%; in experiment [8] it was 11.2%; in experiment [9] it was 9.38%; in experiment [10], 20.2%; in experiment [11], -6.33%.
Regarding `CC(C)c1nccn1CCCNC(=O)c1ccc(-c2cncnc2)nc1`, the Percent Effect is -0.347% in experiment [1]; 8% in [2]; -10.9% in experiment [3]; 8.21% in experiment [4]; 3.21% in experiment [5]; 7.29% in experiment [6]. Besides, the Percent Effect in experiment [7] was 16.2%; in experiment [8], 17.9%; in experiment [9] it was 4.92%; in [10], 13.6%; in experiment [11], -5.5%.
Regarding `CN(Cc1ccc(Cl)s1)C(=O)NCc1nnc2n1CCC2`, the Percent Effect was -2.21% in experiment [1]; 21.1% in experiment [2]; 2.58% in experiment [3]; -10.7% in experiment [4]; 4.2% in [5]; -3.96% in experiment [6]. Besides, the Percent Effect in [7] is 7.87%; in experiment [8] it was 0.395%; in experiment [9], 6.4%; in experiment [10] it was 18.5%; in [11], -7.27%.
On to `CC(NC(=O)NCc1cccnc1N1CCCCC1)c1nccs1` (centres undefined), for which the Percent Effect was -4.11% in experiment [1]; 7.79% in [2]; 4.63% in [3]; 1.05% in [4]; 6.37% in experiment [5]; -7.12% in [6]. Further, the Percent Effect in [7] was 1.01%; in [8], 2.75%; in [9], 5.83%; in experiment [10], 14.6%; in experiment [11], -7.32%.
For `CCc1c(C(=O)N2CCCN(C(C)=O)CC2)cnn1C(C)(C)C`, the Percent Effect in experiment [1] is -5.01%; in experiment [2], 23.7%; in [3] it was -6.43%; in [4], 9.75%; in experiment [5] it was 3.27%; in experiment [6] it was 1.08%. Also, the Percent Effect in [7] is 6.68%; in experiment [8] it was -2.15%; in [9], 7.39%; in experiment [10], 25.9%; in experiment [11], -9.24%.
